High-throughput results as filed in PubChem BioAssay.
Sampled rows, rich in hits. Any-hit rate of the full collection: about 2.9%.
D3 antag – antagonists of human D3 dopamine receptor | 360,000 tested, 2.5% active | max response, negative = inhibition, % | D3R cells, DiscoveRx beta-arrestin luminescence, antagonist mode; stronger effect = lower value; in the data active = max response below about -50%; inconclusive = no clear call, values can overlap the other calls
Target sequence (P35462 whole entry, looked up): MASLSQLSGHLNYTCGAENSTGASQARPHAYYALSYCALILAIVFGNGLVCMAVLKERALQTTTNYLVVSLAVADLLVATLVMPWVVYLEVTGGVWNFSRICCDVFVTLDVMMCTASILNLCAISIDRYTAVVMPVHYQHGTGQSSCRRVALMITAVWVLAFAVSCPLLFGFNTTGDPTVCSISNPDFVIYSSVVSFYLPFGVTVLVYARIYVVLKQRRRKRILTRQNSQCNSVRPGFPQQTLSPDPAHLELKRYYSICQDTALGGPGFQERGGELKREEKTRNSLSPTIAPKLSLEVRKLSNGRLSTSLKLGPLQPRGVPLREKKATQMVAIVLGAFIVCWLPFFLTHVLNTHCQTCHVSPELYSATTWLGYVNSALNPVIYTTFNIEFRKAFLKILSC
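Cells expressing the human receptor were seeded at 1500 cells/well, incubated overnight at 37 degrees C in 5% CO2, then exposed to library compounds with dopamine controls for 90 minutes at 37 degrees C before luminescent detection.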
DRD3 agonist – agonists of human D3 dopamine receptor; P35462; D3R DiscoveRx beta-arrestin cells, luminescence, 90 min; max activation, %; 410,000 tested, 0.58% active; in the data active = max activation above about 30%
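Cells at 1500/well, incubated overnight, then treated with pinned compounds (dopamine as control) for 90 min at 37 degrees C. DiscoveRx reagent added for 30 - 60 minutes at room temperature; luminescence read.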
Integrin act MD – integrin-mediated muscular dystrophy alleviation activation | alpha7betagal myoblasts, beta-gal FDG fluorescence, 48 h | Potency, µM (highest dose often 38.3 µM), usual class: activators | 350,000 tested, 0.064% active; active = well fitted activation curve with a large enough effect; inconclusive = small, poorly fitted or top-dose-only effect; inactive = no such curve, though single readings can be large or run the other way; also: nearly all actives have a fitted effect of over 60% in size
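Alpha7betagal+/- myoblasts (passage 13) were plated 16-24 hr, then exposed to compounds (1:260 dilution of DMSO stock) for 48 hours at 37C. After MPER lysis, β-galactosidase reporter activity was read as FDG fluorescence (ex 480/em 540) after 30 minutes.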
Numbers stand for hits; - = inactive; ? = inconclusive; . = no result given; [ ] = remark or other dose.

SMILES	D3 antag	DRD3 agonist	Integrin act MD
O=c1n(Cc2ccc(F)cc2)c2ccccc2c2nc(-c3ccccc3)nn12	.	-	.
Cc1ccc(S(=O)(=O)Nc2cc(C(=O)NCCN(C)C)ccc2N2CCCCC2)cc1	-64	-	-
CC(C)(C)NC(=O)C1(C)CCC(=O)N1C1CC1 (stereo unspecified)	-	-	.
O=C(Nc1c(-c2ccccc2)[nH][nH]c1=O)c1ccc(-c2ccccc2)cc1	-	-	.
O=C(CN1C(=O)C2CC=CCC2C1=O)Nc1ccc(F)c(Cl)c1 (stereo unspecified)	-	-	-
Cc1nc(C2CC(=O)OC23CCCCC3)cs1 (stereo unspecified)	-	-	-
Cc1[nH]c2ccccc2c(=O)c1CN(C)Cc1ccccc1	-63	-	-
CC(C)CC(N)c1csc(Nc2ccc(C(=O)NCCO)cc2)n1 (stereo unspecified)	-	-	.
COC(=O)CC1C(=O)NCCN1C(=O)CSc1nnnn1-c1ccc(Cl)cc1 (stereo unspecified)	-	-	-
CSc1nc(Nc2cccc(C)c2)c(C#N)c(-c2ccccc2)n1	.	-	.
CCN(CC)S(=O)(=O)c1ccc(C(=O)Nc2ccc3c(c2)OCO3)cc1	-	-	-
CCCCN(C)c1c(C)nc2ccc(C(=O)N(C)CCN(C)C)cn12	-71.4	-	.
COCC1CCN(Cc2cn(-c3ccccc3F)nc2-c2cc(C)sc2C)CC1	-84.2	-	-
O=C1Nc2ccccc2N=C(c2ccccc2)C1Br (stereo unspecified)	-	-	-
CCOC(=O)c1c(NC(=O)c2cccs2)sc(CC)c1-c1cccs1	-	62	-
COc1cc(/C=C2\SC(=S)N(NC(=O)c3ccc(O)c(OC)c3)C2=O)ccc1O	-75	-	-
Cc1cccc(N2CCN(c3ncnc4onc(C)c34)CC2C)c1 (stereo unspecified)	.	-	.
COc1ccc(C(CNC(=O)c2cccc(N(C)C)c2)N2CCCC2)cc1 (stereo unspecified)	-	-	-
COc1cccc(/C=N/NC(=O)c2cc(-c3cccn3C)n[nH]2)c1O	-	-	-
Cc1cccc(-c2nc(CSCC(=O)NCCCN3CCOCC3)c(C)o2)c1	-	-	-
O=C(c1ccc(Cl)c(S(=O)(=O)Nc2ccc(F)cc2)c1)N1CCN(c2ccccn2)CC1	-	38	-
O=C(COC(=O)c1ccc(F)cc1Cl)NCc1ccco1	-	-	-
Cn1c(-c2ccc3ccccc3n2)nc2cnccc21	-59.0	-	-
Cc1ccc(OCC(O)CN2CCN(c3ccccc3)CC2)cc1 (stereo unspecified)	-74.9	-	-
COc1ccc(NC(=O)c2cc(-c3cccnc3)nc3c(C)c(C)ccc23)c(OC)c1	-	48.2	-
SMILES	D3 antag	DRD3 agonist	Integrin act MD
O=C1CCCc2c1cc(C(=O)NCCCN1CCOCC1)c(=O)n2-c1ccc(Cl)cc1	-	-	-
Cc1cc(C)n2c(SCC(=O)Nc3cc(C)on3)nnc2n1	-	-	-
Cc1ccccc1CN1CCN(S(C)(=O)=O)CC1	?	-	-
O=C(O)/C=C(/c1ccccc1)C(F)(F)F	-	-	-
CCN(CC)S(=O)(=O)c1cccc(-c2n[nH]c(=S)n2/N=C/c2ccc(OC)cc2)c1	-	-	-
Cc1cc(C)c(OCCCCNCc2ccccc2)c(Cl)c1	-76.2	-	-
C=CC[C@@H](CC(=O)NCCO)C(=O)N[C@@H](COC(=O)[C@@H](CC=C)CC(=O)OC(C)(C)C)Cc1c[nH]c2ccccc12	-	-	-
O=C(Nc1ccc2c(c1)OCCO2)C(CCc1ccccc1)N1CCC(Cc2ccccc2)CC1 (stereo unspecified)	-69.1	-	.
COc1cccc(C(=O)NCCS(=O)(=O)N2CCCC2)c1	-62.6	-	-
COc1ccc(S(=O)(=O)NNC(=O)c2cccs2)cc1	-	-	-
N#Cc1ccc(OCC(=O)N2CCc3ccccc32)cc1	-	-	-
CN(C(=O)Nc1ccc(F)cc1)[C@H]1C[C@H]2c3[nH]c4ccccc4c3CCN2C(=O)[C@H]1CO	-	-	-
Cc1ccc(N(CC(O)CN2CCCCC2)S(=O)(=O)c2ccc(C)cc2)cc1 (stereo unspecified)	-52	-	-
NC(=O)C1CCCN(C(=O)c2cccc(NC(=O)c3cccs3)c2)C1 (stereo unspecified)	-	-	-
CN(C)c1ccc(NC(=O)CSC2=Nc3ccccc3C3=NC(CC(=O)NCc4ccccc4)C(=O)N23)cc1 (stereo unspecified)	.	-	.
COC(=O)c1ccccc1NC(=O)CN1CCOCC1	-	-	-
CC(Nc1ccc(Cl)cc1)c1cc(Cl)ccc1O (stereo unspecified)	-54.6	-	-
CCN(CC)c1ccc2cc(-c3nc(-c4ccc(OC)cc4)cs3)c(=O)oc2c1	-	33	-
COc1ccc(S(=O)(=O)NNC(=O)c2cc3ccccc3o2)cc1	-	-	-
CC(C)OC(=O)c1ccc(NCc2cc(O)ccc2O)cc1	?	-	-
COc1cc(OC)c(-c2nc3cnccc3n2C)cc1OC	-	-	-
O=C1N[C@@H](c2ccccc2)COC(=O)[C@@H](Cc2ccc(F)cc2)CC/C=C/C[C@@H]1CC(=O)N(CCO)Cc1ccccc1	-	-	-
O=C(NC1CCN(Cc2ccc(Cl)cc2Cl)CC1)c1ccccc1	-78	-	-
O=C(O)c1ccc(COc2ccc([N+](=O)[O-])cc2)o1	-	-	?
O=C(CN(C(=O)c1ccccc1Cl)N1C(=O)CCCC1=O)c1ccc(Cl)cc1	-	-	-
SMILES	D3 antag	DRD3 agonist	Integrin act MD
Fc1ccc(CN2CCCCCCC2)c(F)c1	-52.9	-	-
CS(=O)(=O)Cc1nc2ccccc2n1CC(=O)Nc1cccc(S(=O)(=O)N2CCCC2)c1	-	-	-
COc1ccc(/C=C(\NC(=O)c2ccc([N+](=O)[O-])cc2)C(=O)NCCN2CCOCC2)cc1	-	-	-
COc1ccc(-c2oc3ncnc(NCCCN(C)C)c3c2-c2ccc(OC)cc2)cc1	-104	-	-
Cc1cccc(CSc2nnc(-c3ccccn3)n2N)c1	-	-	-
CCN(CC)S(=O)(=O)c1ccc(/C=C/C(=O)O)cc1	-	-	-
CC(CN1C(C)CCCC1C)OC(=O)c1ccccc1Cl (stereo unspecified)	-	-	-
Cc1cccc(N2CCN(C(=O)c3ccnn3C)CC2)c1C	-	-	-
O=C(CCSc1ccc(Cl)cc1)NCc1ccncc1	-	-	-
CC(=O)Nc1ccc(NC(=O)C(C)OC(=O)C2CC3C=CC2C3)cc1 (stereo unspecified)	?	-	-
CSc1c(CN2CCN(C)CC2)c2ccccc2n1C	-	-	-
COc1ccc2[nH]c3c(c2c1)CCN1C(=O)N([C@@H](C)C(=O)NCc2ccc(C)cc2)C(=O)[C@]31C	-	31	?
O=[N+]([O-])c1ccc(O)c(/C=N/NC(=S)Nc2ccc(Cl)cc2Cl)c1	?	-	-
COc1ccc(S(=O)(=O)N2CCCCCC2)cc1C(=O)OCC(=O)NC(C)(C)C	-	38.6	-
CCCNC(=O)C1(C)CCN(Cc2ccc(-n3ccnc3)cc2)C1 (stereo unspecified)	-	-	.
